From PubChem BioAssay (EPA / NIEHS)
Where “and” joins values, the source holds several entries; their conditions need not be identical. Equal values may be shown once. Some compounds were tested as several samples or in several runs, with calls that do not always agree. Calls of active or inactive are those of the source. The calls were made as follows: active = hit-call score of the fitted dose curve at least 0.9, where 1 is the maximum; inactive = score below 0.9.

assay: CCTE_Mundy_HCI_Cortical_NOG_NeuriteLength: CCTE's Neurite Outgrowth Assay in rat cortical cells for Neurite Length, Mundy Lab (AID 2284213);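 as to AC50: neurites imaged about 48 to 50 h after chemical exposure began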
Protocol: CCTE_Mundy_HCI_Cortical_NOG is a multiplexed, cell-based-readout assay that uses rat primary cortical cells with measurements taken at 50.33 hours after chemical dosing in a microplate: 96-well plate.CCTE_Mundy_HCI_Cortical_NOG_NeuriteLength is one of four components of the CCTE_Mundy_HCI_Cortical_NOG assay. It measures neurite outgrowth related to the neurite length using High Content Imaging of fluorescently labelled markers.[…] Using a type of morphology reporter, loss -of-signal activity can be used to understand developmental effects.
Exposure starts 2 hours post-plating by adding 10 ul of the working solution to 90 ul of media in the wells for a 1/10 dilution. Forty-eight hours after chemical treatment cells are fixed by direct addition of 100 ul of warm (37C) Dulbecco's phosphate buffered saline (DPBS) fixative solution containing 8% paraformaldehyde, 8% sucrose, and 0.1% of 3 mg/ml Hoechst 33342 into each well. Primary antibodies are prepared by dilution in Immunocytochemical Staining Buffer (ISB), 10X Dulbecco's PBS, 0.1% Saponin, 5% Bovine Serum Albumin, 0.5% NaN3 (Sodium Azide) and betaIII-tubulin (rabbit anti-betaIII-tubulin, 1:800) followed by Alexa Fluor-488 secondary (1:500) to label neuronal cell bodies and neurites. A Cellomics ArrayScan VTi HCS Reader is used for automated image acquisition and analysis of neurite outgrowth.

| Compound | outcome | AC50 |
| --- | --- | --- |
| CCOP(=O)(OCC)Oc1cc(C)nc(C(C)C)n1 | inactive |  |
| CCOP(=O)(NC(C)C)Oc1ccc(SC)c(C)c1 (centres undefined) | inactive |  |
| C[N+]1(C)CCCCC1 | inactive |  |
| CCOP(=S)(Oc1cnc(C(C)(C)C)nc1)OC(C)C (centres undefined) | inactive | 26.1 µM (active) |
| CCOP(=S)(OCC)SCCSCC | inactive |  |
| COP(=O)(NC(C)=O)SC (centres undefined) | inactive |  |
| CON=C(C(=O)OC)c1ccccc1CON=C(C)c1cccc(C(F)(F)F)c1 |  | 1.14 µM (active) |
| CC1=NNC(=O)N(/N=C/c2cccnc2)C1 | inactive |  |
| CCCSP(=O)(OCC)Oc1ccc(Br)cc1Cl (centres undefined) | inactive |  |
| CCOP(=S)(OCC)Oc1ccc2c(C)c(Cl)c(=O)oc2c1 |  | 84.7 µM (active) |
| S=C1NCCN1 | inactive |  |
| CCCSP(=O)(OCC)SCCC | inactive |  |
| CCCCSP(=O)(SCCCC)SCCCC |  | 86.1 µM (active) and 75.3 µM (active) |
| CCOP(=O)(SC(C)CC)N1CCSC1=O (centres undefined) | inactive |  |
| COP(=O)(OC)OC(Br)C(Cl)(Cl)Br (centres undefined) |  | 29.4 µM (active) and 20.6 µM (active) |
| CC(C)N(C(=O)SCC(Cl)=C(Cl)Cl)C(C)C | inactive |  |
| CC[C@H](C)[C@H]1O[C@]2(C=C[C@@H]1C)C[C@@H]1C[C@@H](C/C=C(\C)[C@@H](O[C@H]3C[C@H](OC)[C@@H](O[C@H]4C[C@H](OC)[C@@H](NC)[C@H](C)O4)[C@H](C)O3)[C@@H](C)/C=C/C=C3\CO[C@@H]4[C@H](O)C(C)=C[C@@H](C(=O)O1)[C@]34O)O2 |  | 1.24 µM (active) and 1.58 µM (active) |
| CCOP(=S)(OCC)Oc1ccc([N+](=O)[O-])cc1 | inactive |  |
| CN(C)[C@@H]1C(=O)C(C(N)=O)=C(O)[C@@]2(O)C(=O)C3=C(O)c4c(O)cccc4[C@@](C)(O)[C@H]3[C@H](O)[C@@H]12 | inactive |  |
| C=C(C)[C@H]1Cc2c(ccc3c2O[C@@H]2COc4cc(OC)c(OC)cc4[C@@H]2C3=O)O1 |  | 0.0253 µM (active) |
| COP(=O)(OC)C(O)C(Cl)(Cl)Cl (centres undefined) | inactive |  |
| O=[N+]([O-])c1cc(C(F)(F)F)c(Cl)c([N+](=O)[O-])c1Nc1ncc(C(F)(F)F)cc1Cl |  | 0.8 µM (active) |
| CC(=NC#N)N(C)Cc1ccc(Cl)nc1 | inactive |  |
| CCOP(=S)(OCC)Oc1cc(C)nc(C(C)C)n1 | inactive |  |
| CN1COCN(Cc2cnc(Cl)s2)C1=N[N+](=O)[O-] | inactive |  |
| CCOP(=S)(OCC)OC(Cl)C(Cl)(Cl)Cl (centres undefined) |  | 66.9 µM (active) and 32.2 µM (active) |
| CCOC(=O)CC(SP(=O)(OC)OC)C(=O)OCC (centres undefined) | inactive |  |
| CSC1=N[C@@](C)(c2ccccc2)C(=O)N1Nc1ccccc1 | inactive |  |
